# From PubChem BioAssay
# “And” between values parts separate entries of the source, which are not always exact repeats. Equal entries are not always repeated. Results filed as inconclusive are left out. For some of these results: Results with a measured potency or affinity are listed apart. The source made the active and inactive calls. Unless noted, the rule behind the calls is not given here.
# Key:
# [1] = UWB1.289 ovarian carcinoma cell growth inhibition, synergistic combos for chromothripsis tumors, BGB or cisplatin combos (AID 1671456; in the data active = inhibition above about 80%;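 note: cells exposed to compound for four days; 0% = vehicle DMSO and 100% = killing by high DMSO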); settings: UWB1.289 ovarian carcinoma cells, stronger effect = higher value
# [2] = LFS_MB_2R medulloblastoma cell growth inhibition, synergistic combos for chromothripsis tumors, cisplatin combos (AID 1671457; in the data active = inhibition above about 80%;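 note: cells exposed to compound for four days before readout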); settings: LFS_MB_2R medulloblastoma cells, stronger effect = higher value
# [3] = UWB1.289_BRCA1 ovarian cancer growth, cell-based, BGB or cisplatin combinations (AID 1671459; in the data active = inhibition above about 80%); settings: UWB1.289 BRCA1 ovarian carcinoma, drug combinations, stronger effect = higher value
# [4] = human astrocyte viability loss, single and combined drugs, cytotoxicity control for chromothriptic childhood tumor combination screen, cell-based, BGB or cisplatin IC20 combos (AID 1671460; in the data active = inhibition above about 80%;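 note: cells exposed to compounds for 96 hours before viability readout; 0% = vehicle and 100% = killing control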); settings: Human astrocytes, drug combinations, stronger effect = higher value
# [5] = tested on: Aerobactin synthetase IucA (Klebsiella pneumoniae); assay: IucA aerobactin synthetase inhibitors, biochemical, Tocris library, absorbance (AID 1345561); settings: purified IucA enzyme assay, absorbance (OD) read-out; stronger effect = lower value;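 tested at 8 µM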;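 note: 100% = enzyme without compound and 0% = no enzyme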
# [6] = inhibitors of Cryptococcus chitosan production, flow cytometry, Cibacron Brilliant Red staining (AID 1347148); settings: Cryptococcus neoformans chitosan, stronger effect = lower value; at 10 µM unless noted;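 note: compound exposure lasted three days at 37 degrees C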
# [7] = growth inhibition of DIPG glioma cells, dose response, cell-based, SU-DIPG-XIII, MIPE4.0, CellTiter-Glo, qHTS (AID 1347061; cut-off not given, nearly all actives have AC50 up to about 37 µM;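 note: cells exposed to compound for 48 hours before readout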); settings: SU-DIPG-XIII viability, CellTiter-Glo ATP luminescence
# [8] = growth inhibition of DIPG glioma cells, dose response, cell-based, SU-DIPG-XIII, MIPE5.0, CellTiter-Glo, qHTS (AID 1347064; cut-off not given, nearly all actives have AC50 up to about 23 µM); settings: SU-DIPG-XIII viability, CellTiter-Glo ATP luminescence
# [9] = tested on: Neuropilin-2 / VEGF-C interaction (human); assay: inhibitors of NRP2–VEGF-C binding, biochemical, microplate binding format, z-score (AID 743281); settings: microplate NRP2/VEGF-C binding assay; stronger effect = lower value
# [10] = JHH-DIPG-1 glioma cell viability, MIPE5.0 library, CellTiter-Glo luminescence, qHTS (AID 1347067; cut-off not given, nearly all actives have AC50 up to about 26 µM;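 note: cells exposed to compound for 48 hours before readout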); settings: JHH-DIPG-1 glioma viability, CellTiter-Glo ATP luminescence
# [11] = SU-DIPG-XXV glioma cell viability, MIPE5.0 library, qHTS (AID 1347068; cut-off not given, nearly all actives have IC50 up to about 30 µM)
# [12] = growth inhibition of DIPG glioma cells, dose response, cell-based, SU-DIPG-XVII, MIPE5.0, CellTiter-Glo, qHTS (AID 1347060; cut-off not given, nearly all actives have AC50 up to about 26 µM); settings: SU-DIPG-XVII viability, CellTiter-Glo ATP luminescence
# [13] = viability loss in pontine glioma line – cell-based, SU-DIPG-XXV, MIPE5.0, CellTiter-Glo, qHTS, dose response (AID 1347065; cut-off not given, nearly all actives have AC50 up to about 26 µM;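 note: cells exposed to compound for 48 hours before ATP readout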); settings: CellTiter-Glo ATP luminescence
# [14] = modifiers of HSF1 nuclear foci, imaging, Selleck Cancer Library (AID 1347162; in the data active = plate-normalised HSF1 focus index below about 0.46); settings: human cells, at 10 µM; SSMD: measured here: HSF1 foci SSMD mean; cell count: measured here: cell number; plate-normalised HSF1 focus index: stronger effect = lower value
# [15] = antimalarial activity against Dd2 strain (AID 2302;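 active = growth inhibition above 50% at the single 2 µM test dose, taken to imply half-maximal potency below 2 µM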;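 note: 0% = DMSO untreated growth and 100% = chloroquine plus artemisinin killed control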); settings: P. falciparum Dd2 in RBCs, LDH growth readout, 72 h; at 2 µM; stronger effect = higher value
# [16] = HepG2 cytotoxicity, primary screen, cytotoxicity control for P. falciparum antimalarial project, cell-based, ATP luminescence (AID 2303;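 active = inhibition above 50%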;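 note: 0% = DMSO wells and 100% = digitonin-killed cells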); settings: HepG2 viability, 24-48 h, at 10 µM, stronger effect = higher value
# [17] = target: Calcium-dependent protein kinase 1 (Plasmodium falciparum (isolate 3D7)) (UniProt P62344); assay: PfCDPK1 kinase inhibitors, biochemical, TCAMS library (AID 1159585; cut-off not given, nearly all actives have IC50 up to about 0.98 µM;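 note: inhibitors leave more ATP so luminescence rises with inhibition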); settings: recombinant PfCDPK1, Kinase-Glo ATP depletion luminescence
# [18] = target: Plasmodium falciparum protein kinase 6 (PK6, PF3D7_1337100) (UniProt Q8IDW1); assay: PfPK6 kinase inhibitors, biochemical, TCAMS library (AID 1159586); settings: recombinant PfPK6, Kinase-Glo ATP depletion luminescence
# [19] = target: Protein kinase 7 (PK7), Plasmodium falciparum 3D7 (PF3D7_0213400) (UniProt Q7YTF7); assay: inhibition of Plasmodium PK7 catalytic activity – biochemical, TCAMS antimalarial set, Kinase-Glo luminescence (AID 1159587); settings: recombinant PfPK7, Kinase-Glo ATP depletion luminescence
# [20] = target: Calcium-dependent protein kinase 4 (Plasmodium falciparum (isolate 3D7)) (UniProt Q8IBS5); assay: PfCDPK4 kinase inhibitors, biochemical, TCAMS library (AID 1159588; cut-off not given, nearly all actives have IC50 up to about 0.91 µM); settings: recombinant PfCDPK4, Kinase-Glo ATP depletion luminescence
# [21] = measured here: inhibition with BGB combination, at 0.05 µM
# [22] = measured here: inhibition with cisplatin combination, at 0.05 µM
# [23] = measured here: combination with cisplatin, at 0.5 µM
# [24] = measured here: combination with cisplatin, at 5 µM
# [25] = BGB combination, concentration series, at 5 µM
# [26] = cisplatin combination, concentration series, at 5 µM
# [27] = measured here: combo with BGB IC20, at 0.5 µM
# [28] = measured here: combo with cisplatin IC20, at 0.5 µM
# Chain of Calcium-dependent protein kinase 4 (Plasmodium falciparum (isolate 3D7)) (Q8IBS5 whole entry, looked up): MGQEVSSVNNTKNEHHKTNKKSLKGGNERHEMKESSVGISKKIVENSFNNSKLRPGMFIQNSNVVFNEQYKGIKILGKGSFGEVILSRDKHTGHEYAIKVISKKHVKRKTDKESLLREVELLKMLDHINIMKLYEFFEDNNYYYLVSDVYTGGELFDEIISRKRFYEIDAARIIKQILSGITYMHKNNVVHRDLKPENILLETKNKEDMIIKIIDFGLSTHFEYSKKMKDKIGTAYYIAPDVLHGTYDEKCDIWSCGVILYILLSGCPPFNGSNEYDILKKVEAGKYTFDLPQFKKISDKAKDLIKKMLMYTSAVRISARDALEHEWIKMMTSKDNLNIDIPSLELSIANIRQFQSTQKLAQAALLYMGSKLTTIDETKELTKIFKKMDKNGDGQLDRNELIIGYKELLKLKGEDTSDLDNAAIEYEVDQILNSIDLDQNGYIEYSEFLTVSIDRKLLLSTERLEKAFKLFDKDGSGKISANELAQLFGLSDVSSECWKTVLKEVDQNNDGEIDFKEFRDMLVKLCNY
# Chain of Plasmodium falciparum protein kinase 6 (PK6, PF3D7_1337100) (Q8IDW1 1-305): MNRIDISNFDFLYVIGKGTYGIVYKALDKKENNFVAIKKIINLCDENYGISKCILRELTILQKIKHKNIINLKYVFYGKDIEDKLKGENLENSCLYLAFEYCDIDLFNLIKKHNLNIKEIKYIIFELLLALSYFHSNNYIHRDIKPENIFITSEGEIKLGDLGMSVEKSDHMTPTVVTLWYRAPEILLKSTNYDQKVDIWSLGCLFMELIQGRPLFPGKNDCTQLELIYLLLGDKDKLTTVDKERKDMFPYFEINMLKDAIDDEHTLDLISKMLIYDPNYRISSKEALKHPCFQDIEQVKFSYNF
# Chain of Protein kinase 7 (PK7), Plasmodium falciparum 3D7 (PF3D7_0213400) (Q7YTF7 1-343): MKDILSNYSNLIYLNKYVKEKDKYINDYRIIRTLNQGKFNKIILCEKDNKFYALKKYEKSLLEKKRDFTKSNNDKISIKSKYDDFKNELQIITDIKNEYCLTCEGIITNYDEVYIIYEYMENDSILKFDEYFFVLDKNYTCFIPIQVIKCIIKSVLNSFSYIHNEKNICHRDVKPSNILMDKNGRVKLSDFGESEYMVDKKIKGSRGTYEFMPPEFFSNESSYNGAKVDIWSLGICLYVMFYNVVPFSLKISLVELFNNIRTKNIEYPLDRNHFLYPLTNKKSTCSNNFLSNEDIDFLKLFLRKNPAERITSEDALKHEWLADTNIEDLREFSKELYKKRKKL
# Chain of Calcium-dependent protein kinase 1 (Plasmodium falciparum (isolate 3D7)) (P62344 whole entry, looked up): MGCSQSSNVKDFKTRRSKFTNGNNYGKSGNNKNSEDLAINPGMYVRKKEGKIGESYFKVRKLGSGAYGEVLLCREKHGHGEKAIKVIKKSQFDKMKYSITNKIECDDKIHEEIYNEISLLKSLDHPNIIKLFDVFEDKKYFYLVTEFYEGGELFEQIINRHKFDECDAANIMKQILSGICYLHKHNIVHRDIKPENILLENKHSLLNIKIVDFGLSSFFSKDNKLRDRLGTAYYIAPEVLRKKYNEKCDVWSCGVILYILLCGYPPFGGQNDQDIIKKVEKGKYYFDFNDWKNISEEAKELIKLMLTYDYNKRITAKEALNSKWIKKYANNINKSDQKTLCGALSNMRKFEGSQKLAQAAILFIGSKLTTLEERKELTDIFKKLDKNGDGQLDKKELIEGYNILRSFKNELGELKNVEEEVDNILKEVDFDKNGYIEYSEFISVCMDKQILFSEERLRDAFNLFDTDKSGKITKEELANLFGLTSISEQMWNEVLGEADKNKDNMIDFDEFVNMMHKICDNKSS
compound,measurement,setting,value
CN1C[C@@H]2C[C@H]1CN2c1cc2c(cc1F)c(=O)c(C(=O)O)cn2C1CC1,inhibition,[1]; at 0.5 µM,-14.3% (inactive)
same,inhibition,[1]; [21],-14.8%
same,inhibition,[1]; [22],-20.1%
same,inhibition,[2]; at 0.5 µM,-7.92% (inactive)
same,inhibition,[2]; [23],-3.36%
same,inhibition,[2]; [24],-96.9%
same,inhibition,[3]; [25],-23.3%
same,inhibition,[3]; at 0.5 µM,-16% (inactive)
same,inhibition,[3]; [26],2.38%
same,inhibition,[4]; at 0.5 µM,-25.7% (inactive)
same,inhibition,[4]; [27],-14.8%
same,inhibition,[4]; [28],-51.5%
Cc1ccc2nc(N)[nH]c(=O)c2c1Sc1ccncc1,inhibition,[1]; at 0.5 µM,-17.5% (inactive)
same,inhibition,[1]; [21],4.97%
same,inhibition,[1]; [22],-23%
same,inhibition,[2]; at 0.5 µM,-12.4% (inactive)
same,inhibition,[2]; [23],-25.9%
same,inhibition,[2]; [24],-11.5%
same,inhibition,[3]; [25],-8.1%
same,inhibition,[3]; at 0.5 µM,-23.6% (inactive)
same,inhibition,[3]; [26],-9.76%
same,inhibition,[4]; at 0.5 µM,-6.91% (inactive)
same,inhibition,[4]; [27],-8.77%
same,inhibition,[4]; [28],-12.3%
Cc1cccc(Nc2cc(Cl)nc(SCC(=O)O)n2)c1C,remaining activity,[5],107% (inactive)
same,fold fluorescence,[6],4.05 (inactive)
CCCCCCCCCCCCCCCCCCOP(=O)([O-])OC1CC[N+](C)(C)CC1,outcome,[7],inactive
same,outcome,[8],inactive
C[C@@H](C1=C(CCN(C)C)Cc2ccccc21)c1ccccn1,remaining activity,[5],105% (inactive)
COC(=O)C1=C(C)NC(C)=C(C(=O)OC)C1c1ccccc1[N+](=O)[O-],z-score,[9],-0.452 (inactive)
same,remaining activity,[5],121% (inactive)
same,fold fluorescence,[6],3.72 [at 144.4 µM] (inactive)
O=C(CCCN1CCC(O)(c2ccc(Cl)cc2)CC1)c1ccc(F)cc1,z-score,[9],-0.0752 (inactive)
same,remaining activity,[5],128% (inactive)
same,outcome,[7],inactive
CC(C)NCC(O)COc1cccc2[nH]ccc12 (centres undefined),remaining activity,[5],101% (inactive)
COc1ccccc1N1CCN(CCCCNC(=O)c2ccc(-c3ccc(C(C)=O)cc3)cc2)CC1,remaining activity,[5],111% (inactive)
CC(C)OC(=O)C(C)(C)Oc1ccc(C(=O)c2ccc(Cl)cc2)cc1,outcome,[8],inactive
same,outcome,[10],inactive
same,outcome,[11],inactive
CCn1cc(C(=O)O)c(=O)c2ccc(C)nc21,outcome,[7],inactive
same,inhibition,[1]; at 0.5 µM,13.8% (inactive) and -1.94% (inactive)
same,inhibition,[1]; [21],-3.65% and -15.7%
same,inhibition,[1]; [22],2.92% and -1.74%
same,inhibition,[2]; at 0.5 µM,5.5% (inactive) and -20.2% (inactive)
same,inhibition,[2]; [23],1.69% and -14.8%
same,inhibition,[2]; [24],8.3% and -22.4%
same,inhibition,[3]; [25],11.3% and 18.4%
same,inhibition,[3]; at 0.5 µM,11% (inactive) and -9.48% (inactive)
same,inhibition,[3]; [26],7.14% and -4.85%
same,inhibition,[4]; at 0.5 µM,1.03% (inactive) and 6.47% (inactive)
same,inhibition,[4]; [27],-4.36% and 3.89%
same,inhibition,[4]; [28],17.2% and 0.487%
CC(C)(C)NCC(O)c1ccc(O)c(CO)c1 (centres undefined),z-score,[9],-0.605 (inactive)
same,outcome,[12],inactive
same,outcome,[7],inactive
same,outcome,[8],inactive
same,outcome,[13],inactive
same,outcome,[10],inactive
same,outcome,[11],inactive
COCCCOc1ccnc(CS(=O)c2nc3ccccc3[nH]2)c1C (centres undefined),z-score,[9],0.22 (inactive)
same,outcome,[12],inactive
same,outcome,[7],inactive
same,outcome,[13],inactive
same,outcome,[11],inactive
COc1ccc2cc([C@H](C)C(=O)O)ccc2c1,z-score,[9],-0.354 (inactive)
same,remaining activity,[5],75.8% (inactive)
same,outcome,[12],inactive
same,outcome,[7],inactive
same,outcome,[10],inactive
same,outcome,[11],inactive
CN(C)C(=O)C(CCN1CCC(O)(c2ccc(Cl)cc2)CC1)(c1ccccc1)c1ccccc1,remaining activity,[5],118% (inactive)
same,outcome,[7],inactive
same,outcome,[8],inactive
same,outcome,[10],inactive
same,outcome,[11],inactive
same,fold fluorescence,[6],10.1 [at 104.8 µM] (inactive)
COc1c2occc2cc2ccc(=O)oc12,outcome,[12],inactive
same,outcome,[7],inactive
same,outcome,[8],inactive
same,outcome,[10],inactive
same,outcome,[11],inactive
CCCC(CCC)C(=O)O,outcome,[12],inactive
same,outcome,[7],inactive
same,outcome,[13],inactive
same,outcome,[10],inactive
same,outcome,[11],inactive
same,inhibition,[1]; at 0.5 µM,-4.81% (inactive) and 13.2% (inactive)
same,inhibition,[1]; [21],-26.3% and 5.38%
same,inhibition,[1]; [22],-23.4% and 27.8%
same,inhibition,[2]; at 0.5 µM,-16.9% (inactive) and 1.18% (inactive)
same,inhibition,[2]; [23],-15.6% and 6.48%
same,inhibition,[2]; [24],-69.4% and 11.4%
same,inhibition,[3]; [25],-15.2% and 3.45%
same,inhibition,[3]; at 0.5 µM,-19% (inactive) and 7.15% (inactive)
same,inhibition,[3]; [26],0.227% and -13.4%
same,inhibition,[4]; at 0.5 µM,-9% (inactive) and 2.09% (inactive)
same,inhibition,[4]; [27],-11% and 1.03%
same,inhibition,[4]; [28],0.797% and 9.29%
NC(=O)c1cccnc1,z-score,[9],1.84 (inactive)
same,outcome,[12],inactive
same,outcome,[8],inactive
same,outcome,[13],inactive
same,outcome,[10],inactive
same,outcome,[11],inactive
CC(C(=O)O)c1cccc(C(=O)c2ccccc2)c1 (centres undefined),outcome,[12],inactive
same,outcome,[8],inactive
same,outcome,[13],inactive
same,outcome,[10],inactive
CN1CCN(C2=Nc3cc(Cl)ccc3Nc3ccccc32)CC1,remaining activity,[5],121% (inactive)
same,AC50,[13],13.2 µM (active)
same,outcome,[11],inactive
same,fold fluorescence,[6],11 [at 153 µM] (inactive)
O=C(O)CCc1nc(-c2ccccc2)c(-c2ccccc2)o1,z-score,[9],0.876 (inactive)
CN1C(=O)CC[C@H]1c1cccnc1,z-score,[9],-0.371 (inactive)
Cc1cc(NS(=O)(=O)c2ccc(N)cc2)no1,AC50,[7],2.96 µM (active)
CCN(CC)CCOc1ccc(Cc2ccccc2)cc1,remaining activity,[5],100% (inactive)
same,outcome,[8],inactive
same,outcome,[10],inactive
same,outcome,[11],inactive
Cc1ccc(-n2nc(C(C)(C)C)cc2NC(=O)Nc2ccc(OCCN3CCOCC3)c3ccccc23)cc1,outcome,[12],inactive
same,AC50,[7],13.2 µM (active)
same,outcome,[8],inactive
same,outcome,[13],inactive
same,outcome,[10],inactive
same,outcome,[11],inactive
same,SSMD,[14],3.54
same,cell count,[14],7570
same,plate-normalised HSF1 focus index,[14],1.13 (inactive)
COc1cc(Cc2cnc(N)nc2N)cc(OC)c1OC,growth inhibition,[15],2% (inactive)
same,inhibition,[16],0% (inactive)
same,outcome,[17],inactive
same,outcome,[18],inactive
same,outcome,[19],inactive
same,outcome,[20],inactive
N=c1nc(N2CCCCC2)cc(N)n1O,remaining activity,[5],109% (inactive)
same,outcome,[7],inactive
same,fold fluorescence,[6],4.24 [at 238.9 µM] (inactive)
O=S(=O)(c1cccc2cnccc12)N1CCCNCC1,fold fluorescence,[6],2.56 [at 137.3 µM] (active)
